Exocytosis inh: LAMP-1 surface exposure blockers, TALL-104 cells – cell-based, flow cytometry, MLPCN library, primary screen; TALL-104 LAMP-1 surface exposure; cells stimulated with thapsigargin and PMA; inhibition, % at 10 µM; hit rate 0.66% among 360,000;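 active = inhibition above about 55%, limit read from the data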
ABCB6 inh MLPCN: ABCB6 transporter inhibitors, primary screen, K562-ABCB6 cells, flow cytometry, MLPCN library; hit rate 0.19% among 360,000; fluorescence ratio to DMSO, % at 10 µM; K562-ABCB6 porphyrin accumulation, 1 h; active compounds read low; AID 602162, 2011; ATP-binding cassette sub-family B member 6 (Homo sapiens), Q9NP58;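 active = fluorescence ratio to DMSO below 75%, the collection mean minus 3 SD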;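 note: signal is porphyrin accumulated inside mitochondria; 100% equals median channel fluorescence of DMSO control wells; lower ratio means ABCB6 inhibition with less porphyrin fluorescence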
CaV13 FRET inh: Primary screen for inhibitors of IQ motif and Ca2+-dependent inactivation inhibitor domain binding in CACNA1D, Förster resonance energy transfer in living cells, …. HEK cells, CFP/YFP FRET ICDI-IQ, plate reader, 10 min; percent FRET-ratio fall versus neutral wells. inhibition, % at 12.3 µM. hit rate 0.098% among 340,000. AID 743397;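 active = mean replicate inhibition of at least 30% and at least 1% of replicates passing that level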;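 note: 0% = median of the neutral control wells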
VLA-4 inh: inhibition in human VLA-4 binding assay, primary screen, VLA-4 allosteric modulator project, MLPCN library, flow cytometry, VLA-4 expressing cells. hit rate 0.2% among 330,000. inhibition, % (about 7 µM as worked out from the volumes in the protocol). Integrin alpha-4 (Homo sapiens), P13612. ligand binding flow cytometry; in the data active = inhibition above about 50%
Exocytosis CP01: inhibitors of lytic granule exocytosis, confirmation, TALL-104 cells, flow cytometry, Cherry Pick01. shares compounds with Exocytosis inh. LAMP-1 externalization; stimulated with PMA plus thapsigargin. inhibition, % at 10 µM. hit rate 11% among 1,500; in the data active = inhibition above about 60%;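 note: 0% = stimulated vehicle wells and 100% = unstimulated wells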
The depositor's hits bear a star; · = no result given. Sampled rows, rich in hits. Any-hit rate of the full collection: about 1.1%.

SMILES	Exocytosis inh	ABCB6 inh MLPCN	CaV13 FRET inh	VLA-4 inh	Exocytosis CP01
Cc1ccc(Nc2nc(C(=O)N3CCC(C(=O)NCc4ccccc4)CC3)cs2)cc1	65*	97	-7	2	-4
Cc1cc(Br)cn2c(Cc3cccc(Cl)c3)c(-c3ccco3)nc12	56*	99	-6	·	22
COC(=O)[C@@H](Cc1ccc(O)cc1)NC(=O)[C@H]1O[C@@H](n2cnc3c(=O)[nH]c(N)nc32)[C@H](O)[C@@H]1O	·	·	-10	·	·
COc1ccc(NC(=O)c2ccccc2NC(=O)COc2ccccc2)cc1	-2	96	-4	25	·
COc1ccccc1C(C(=O)NCc1ccccc1)N(C(=O)c1csnn1)C1CC1 (stereo not given)	-7	98	-2	-13	·
CN(C)CCCn1c2c3ccccc3ccc2c2oc(=O)c3ccccc3c21	56*	105	-35	·	23
CCOc1ccccc1OCCN1CCC(Cc2ccccc2)CC1	4	97	-3	11	·
Cc1ccc(C(=O)OCC(=O)Nc2ccccc2Cl)c(O)c1	0	94	-5	20	·
C#CCN(Cc1ccco1)C(=O)c1nnc2c3ccccc3n(S(=O)(=O)c3ccccc3)c2n1	·	·	-5	·	·
Cc1ccc(NC(=O)CSc2nnc(CNC(=O)c3ccco3)o2)cc1	-10	97	9	3	·
CCOC(=O)C1(Cc2ccccc2)CCCN(C2CCCC2)C1 (stereo not given)	59*	97	2	3	-4
OC(c1ccccc1)(c1ccccc1)C1CCN(CCCOc2ccc3c(c2)CCCC3)CC1	62*	98	-5	·	5
O=C(Nc1ccc2c(c1)OCO2)C1CCCN(c2nc3ccccc3s2)C1 (stereo not given)	62*	95	-8	4	-13
CCOc1cccc(CN2CCCC(N3CCN(c4cccc(Cl)c4)CC3)C2)c1O (stereo not given)	66*	91	-5	0	-10
Cn1nnnc1SCC(=O)N1CCN(S(=O)(=O)c2ccc(Cl)cc2)CC1	0	104	-7	1	·
O=C(NCC1CCCCC1)c1ccc(=O)[nH]c1	-7	94	-3	-2	·
CCCCN(C)c1c(C)nc2ccc(C(=O)NCc3ccc4c(c3)OCO4)cn12	60*	101	-5	·	-12
O=S(=O)(Nc1ccc(Nc2ccccc2)cc1)c1ccc(F)cc1	6	99	-4	-2	·
c1ccc(Oc2nc(-c3cccnc3)nc3ccccc23)cc1	83*	92	-4	-2	-3
Cc1ccc(Cl)cc1N1CCN(S(=O)(=O)c2cccc(S(=O)(=O)N3CCCC3)c2)CC1	77*	97	-1	17	-7
CCN(CC)S(=O)(=O)c1ccc(N2CCOCC2)c(NC(=O)c2cccc3ccccc23)c1	-4	99	-4	14	·
Cc1cc(SCC(=O)NC2CCCC2)nc2ccccc12	-12	95	-2	6	·
CCOC(=O)N1CCN(S(=O)(=O)c2ccc(C(=O)N(CCCN(C)C)c3nc4ccc(CC)cc4s3)cc2)CC1	62*	94	-5	2	-3
O=[N+]([O-])c1ccc(N2N=C(c3ccccc3)CC2c2ccccc2O)cc1 (stereo not given)	58*	206	-10	-151	28
CN(C)C1=NC[C@H](Cc2ccccc2)N1CC1CCCCC1	16	92	-11	-7	·
SMILES	Exocytosis inh	ABCB6 inh MLPCN	CaV13 FRET inh	VLA-4 inh	Exocytosis CP01
COc1ccc2nc(C)cc(Nc3ccc(C)cc3)c2c1	7	101	-3	-8	·
CC(=O)N(CCC(Cc1ccccc1)c1ccc2c(c1)OCO2)Cc1ccc(Cl)cc1 (stereo not given)	90*	113	·	-6	19
Cc1c(C(=O)N(Cc2ccc(Cl)cc2)C2CCS(=O)(=O)C2)oc2ccccc12 (stereo not given)	74*	94	-2	5	-12
CCOC(=O)c1c(NC(C)=O)sc2c(OCC(O)CN(CC)CC)c(Br)ccc12 (stereo not given)	68*	105	-4	-3	71*
Cn1cnc(S(=O)(=O)Nc2cc(-c3ccc(Cl)cc3)nn2C)c1	0	103	-2	-6	·
CC(C)(C)NC(=O)C(OC(=O)c1cccs1)c1ccc(F)cc1 (stereo not given)	66*	103	2	-15	-4
CCOc1ccccc1NC(=O)c1cc(S(=O)(=O)NCc2ccco2)ccc1F	104*	99	-6	1	-13
COc1ccc(-c2ccc(NC(=O)c3ccco3)cc2)nn1	-7	97	-2	0	·
O=C(CCN1CCCCC1)c1ccc2c(c1)OCO2	80*	92	-5	-6	13
Cc1cccc(C)c1-n1nnnc1C1(C)CCC(=O)N1CCc1ccc(O)cc1 (stereo not given)	-8	101	-11	·	·
S=C(NCCCN1CCOCC1)N1CCN(c2nc(-c3ccc(Cl)cc3)cs2)CC1	77*	95	-5	11	47
O=C(c1ccc(Br)cc1)C(CN1CCOCC1)c1ccccc1 (stereo not given)	67*	89	-17	14	-10
CCOC(=O)C1(CCOc2ccccc2)CCN(Cc2cccc(OC)c2O)CC1	69*	94	-6	7	-9
COC(=O)c1ccc(N2CCN(C)CC2)c(NC(=O)c2sc3ccccc3c2Cl)c1	78*	98	-3	8	91*
CCOC(=O)C1CCCC12Nc1cccc3cccc(c13)N2 (stereo not given)	86*	95	-5	·	-14
Cc1ccc(CNC(=O)C2CC(c3cccc(F)c3)=NO2)cc1 (stereo not given)	72*	101	-9	-2	-15
COc1cccc(CNC(=O)c2c[nH]n3c(=O)c(Cl)c(C)nc23)c1	-2	98	-4	-8	·
O=C(CN1CCN(C(C(=O)Nc2cc(C(F)(F)F)ccc2Cl)c2ccccc2)CC1)NC1CC1 (stereo not given)	80*	96	-7	·	-4
N#CCC(=O)Nc1ccc(C(=O)OCC(=O)Nc2cccc(C(F)(F)F)c2)cc1	-7	97	-4	-1	·
CCNC(=S)N1CCN(S(=O)(=O)c2ccc(C)cc2)CC1	-3	100	-4	-1	·
Fc1ccccc1N1CCN(c2ncnc3nc[nH]c23)CC1	-2	100	2	7	·
COC(=O)c1ccc(OC(=O)c2ccncc2)cc1O	1	98	-15	25	·
Cc1ccc(-c2csc3nc(-c4ccncc4)[nH]c(=O)c23)cc1	-9	101	0	-8	·
Cc1ccnc(NS(=O)(=O)c2ccccc2)n1	5	91	-8	19	·
Cc1ccc(NC(=O)CNc2cccc(S(=O)(=O)N3CCOCC3)c2)cc1F	-6	95	-6	3	·
Cc1ccc(NS(=O)(=O)c2cccc(C(=O)NCCc3c[nH]c4ccccc34)c2)c(C)c1	62*	97	-23	9	1

Compound activity deposited in PubChem BioAssay by several laboratories.
